Test results published in PubChem BioAssay (EPA / NIEHS).
The source made the active and inactive calls. How the source made its calls: active means hit-call score of the fitted dose curve at least 0.9, where 1 is the maximum; inactive means score below 0.9.

Experiments:
[1] = ATG_AP_1_CIS: Attagene CIS-FACTORIAL HepG2 Assay for human Activator Protein 1 (AP-1) (AID 2282931); conditions: HepG2 Attagene cis-factorial AP-1 reporter mRNA; actives raise or lower the signal
Procedure, shortened: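 HepG2, transient cis-reporter transfection; 24 h; readout RT-PCR/CE fluorescence; DMSO baseline, gain and loss fitted.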

[2] = ATG_AP_2_CIS: Attagene CIS-FACTORIAL HepG2 Assay for human Activator Protein 2 (AP-2) (AID 2282932); conditions: HepG2 AP-2 cis-reporter, Attagene transcription factor profiling; actives raise or lower the signal
Procedure, shortened: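 Step one: transient transfection of HepG2 with reporter transcription units. Step two: 24 h chemical exposure. Step three: RNA extraction, RT-PCR, labelled fragment analysis by capillary electrophoresis; DMSO serves as baseline.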

[3] = ATG_BRE_CIS: Attagene CIS-FACTORIAL HepG2 Assay for human Bone Morphogenetic Protein (BMP) Response Element (BRE) (AID 2282933); conditions: HepG2 BMP response element reporter, Attagene transcription factor profiling; actives raise or lower the signal
Procedure, shortened: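 Multiplexed cis-reporter assay, HepG2, 24 h exposure. mRNA from reporter units quantified via RT-PCR/CE; DMSO baseline; bidirectional curve fit.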

[4] = target: Retinoic acid receptor alpha (Homo sapiens) (UniProt P10276); test: ATG_DR5_RAR_CIS: Attagene CIS-FACTORIAL HepG2 Assay for human Retinoic Acid Receptor Alpha (RARE), DR5 submotif (AID 2282934); conditions: HepG2 Attagene cis-factorial RARE DR5 reporter, mRNA; actives raise or lower the signal;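 on AC50: reporter responds to endogenous RAR alpha beta and gamma in HepG2 not RARA alone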
Retinoic acid receptor alpha (Homo sapiens), sequence (P10276 whole entry, looked up): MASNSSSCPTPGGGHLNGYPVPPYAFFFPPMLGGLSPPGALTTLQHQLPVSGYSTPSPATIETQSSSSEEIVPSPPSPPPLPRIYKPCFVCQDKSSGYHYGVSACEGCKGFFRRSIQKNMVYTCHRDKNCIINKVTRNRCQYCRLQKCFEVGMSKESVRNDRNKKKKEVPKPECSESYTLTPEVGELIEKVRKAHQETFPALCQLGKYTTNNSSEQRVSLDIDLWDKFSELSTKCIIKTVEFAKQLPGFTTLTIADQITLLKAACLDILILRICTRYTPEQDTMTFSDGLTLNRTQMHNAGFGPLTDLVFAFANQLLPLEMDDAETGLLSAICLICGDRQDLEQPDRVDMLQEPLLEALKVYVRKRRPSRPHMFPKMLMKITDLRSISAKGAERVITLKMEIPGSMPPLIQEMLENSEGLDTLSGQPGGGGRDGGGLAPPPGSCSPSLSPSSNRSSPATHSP
Procedure, shortened: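 Reporter transcripts from a DR5-regulated unit, measured via RT-PCR plus capillary electrophoresis, reflect endogenous RAR activity in transiently transfected human HepG2 liver cells. Exposure lasted 24 h; gain or loss of signal scored against DMSO.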

[5] = target: Transcription factor E2F1 (Homo sapiens) (UniProt Q01094); test: ATG_E2F_CIS: Attagene CIS-FACTORIAL HepG2 Assay for human E2F Transcription Factor 1 (AID 2282935); conditions: HepG2 Attagene cis-reporter, E2F reporter RNA transcripts; actives raise or lower the signal
Transcription factor E2F1 (Homo sapiens), sequence (Q01094 whole entry, looked up): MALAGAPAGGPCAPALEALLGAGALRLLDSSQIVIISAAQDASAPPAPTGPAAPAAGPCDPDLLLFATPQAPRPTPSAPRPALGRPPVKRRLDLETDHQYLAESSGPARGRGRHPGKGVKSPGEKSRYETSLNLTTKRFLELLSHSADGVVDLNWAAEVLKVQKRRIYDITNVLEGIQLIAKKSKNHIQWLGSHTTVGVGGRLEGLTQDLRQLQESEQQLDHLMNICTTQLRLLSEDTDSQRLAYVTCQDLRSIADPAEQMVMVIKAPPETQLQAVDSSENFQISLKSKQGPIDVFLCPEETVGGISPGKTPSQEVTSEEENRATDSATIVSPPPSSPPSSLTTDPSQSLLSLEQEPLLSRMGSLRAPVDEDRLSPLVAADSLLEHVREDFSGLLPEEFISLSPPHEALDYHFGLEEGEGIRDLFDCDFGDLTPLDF
Procedure, shortened: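 Total RNA from 24 h-treated, reporter-transfected HepG2 cells undergoes DNase I treatment, oligo(dT) reverse transcription, PCR and 6-FAM primer extension before capillary electrophoresis.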

[6] = ATG_E_Box_CIS: Attagene CIS-FACTORIAL HepG2 Assay for human Enhancer Box (E-box) (AID 2282936); conditions: HepG2 E-box cis-reporter transcription, actives raise or lower the signal
Procedure, shortened: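 DMSO served as negative control and baseline for bidirectional fitting. Human hepatoma HepG2 cells, transiently transfected with cis-reporter constructs, were dosed 24 h; reporter mRNA read by RT-PCR and capillary electrophoresis.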

[7] = ATG_M_61_CIS: Attagene CIS-FACTORIAL HepG2 Assay for M61 Transcription Factor (Internal Marker) (AID 2282937); conditions: HepG2 Attagene CIS-FACTORIAL M61 internal marker reporter; actives raise or lower the signal
Procedure, shortened: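 Transfect HepG2 with MRTUs; dose 24 h; isolate RNA; reverse-transcribe with DNase I treatment; PCR-amplify, FAM-label and cut with HpaI for 2 h at 37 C; resolve by CE. Bidirectional fitting against DMSO.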

[8] = ATG_EGR_CIS: Attagene CIS-FACTORIAL HepG2 Assay for human Early Growth Response 1 (EGR1) (AID 2282938); conditions: HepG2 Attagene CIS-FACTORIAL EGR reporter mRNA; actives raise or lower the signal
Procedure, shortened: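 After a 24 h treatment of transiently transfected HepG2 cells, total RNA was reverse-transcribed and reporter sequences PCR-amplified, labelled and run on capillary electrophoresis. Reporters sit under cis-regulatory promoters sensing endogenous factors.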

[9] = ATG_M_19_CIS: Attagene CIS-FACTORIAL HepG2 Assay for M19 Transcription Factor (Internal Marker) (AID 2282939); conditions: HepG2 Attagene CIS-FACTORIAL M19 internal marker reporter; actives raise or lower the signal
Procedure, shortened: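 Signals come from fluorescence of labelled reporter-specific PCR fragments resolved by capillary electrophoresis, following 24 h treatment of HepG2 cells transfected with cis-promoter reporter units; activity was fitted in both directions relative to DMSO.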

[10] = ATG_ERE_CIS: Attagene CIS-FACTORIAL HepG2 Assay for Estrogen Response Element (ERE) (AID 2282940); conditions: HepG2 ERE cis-reporter, Attagene RNA transcript; actives raise or lower the signal
Procedure, shortened: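 Fluorescence of capillary-separated, FAM-labelled reporter cDNA fragments indicates reporter mRNA levels in HepG2 cells exposed to chemicals for 24 h. Transient transfection with cis-regulated units; data fitted in both directions against DMSO.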

[11] = ATG_Ets_CIS: Attagene CIS-FACTORIAL HepG2 Assay for human Erythroblast Transformation Specific (ETS) (AID 2282941); conditions: HepG2 ETS cis-reporter transcription, actives raise or lower the signal
Procedure, shortened: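 HepG2 cells transiently transfected with cis-promoter reporter transcription units were dosed for 24 h; reporter mRNA was measured by RT-PCR, 6-FAM primer extension, HpaI digestion and capillary electrophoresis, with bidirectional fitting against DMSO baseline.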

[12] = target: Hepatocyte nuclear factor 3-beta (Homo sapiens) (UniProt Q9Y261); test: ATG_FoxA2_CIS: Attagene CIS-FACTORIAL HepG2 Assay for human Forkhead box A2 (FOXA2) (AID 2282942); conditions: HepG2 cis-reporter transcription factor activity, 24 h; actives raise or lower the signal
Hepatocyte nuclear factor 3-beta (Homo sapiens), sequence (Q9Y261 whole entry, looked up): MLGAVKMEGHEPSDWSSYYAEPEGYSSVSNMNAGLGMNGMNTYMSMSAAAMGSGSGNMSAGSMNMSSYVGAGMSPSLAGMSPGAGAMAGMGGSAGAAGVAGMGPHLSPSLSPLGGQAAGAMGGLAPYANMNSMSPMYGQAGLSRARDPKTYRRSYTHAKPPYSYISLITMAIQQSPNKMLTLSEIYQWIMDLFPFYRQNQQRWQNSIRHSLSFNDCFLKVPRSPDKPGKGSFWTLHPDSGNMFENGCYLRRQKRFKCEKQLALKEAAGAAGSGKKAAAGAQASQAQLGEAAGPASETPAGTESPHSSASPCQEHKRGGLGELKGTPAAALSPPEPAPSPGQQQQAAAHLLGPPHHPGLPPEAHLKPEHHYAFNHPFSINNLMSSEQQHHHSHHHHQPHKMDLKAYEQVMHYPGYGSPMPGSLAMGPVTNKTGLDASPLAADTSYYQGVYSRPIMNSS
Procedure, shortened: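 24 h dosing of HepG2 bearing cis-reporter constructs; mRNA readout by RT-PCR/CE fluorescence; bidirectional fit, DMSO baseline.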

[13] = ATG_FoxO_CIS: Attagene CIS-FACTORIAL HepG2 Assay for human Forkhead box O (FoxO) (AID 2282943); conditions: HepG2 Attagene cis-reporter, FoxO element, mRNA; actives raise or lower the signal
Procedure, shortened: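 Endogenous transcription factor activity read from multiplexed cis-promoter reporter transcripts in transiently transfected HepG2, 24 h after dosing. Reporter RNA measured via RT-PCR plus capillary electrophoresis of FAM-labeled products; gain or loss relative to DMSO.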

[14] = ATG_GLI_CIS: Attagene CIS-FACTORIAL HepG2 Assay for human Zinc Finger Protein GLI1 (AID 2282945); conditions: HepG2, Attagene cis-factorial reporter mRNA, GLI element; actives raise or lower the signal
Procedure, shortened: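 Bidirectional curve fits relative to DMSO, using reporter mRNA levels from RT-PCR plus capillary electrophoresis. Cells were HepG2 transiently carrying cis-regulated reporter constructs, harvested 24 h after dosing.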

[15] = target: Bile acid receptor (Homo sapiens) (UniProt Q96RI1); test: ATG_IR1_CIS: Attagene CIS-FACTORIAL HepG2 Assay for human Nuclear Receptor Subfamily 1 Group H Member 4 (NR1H4), IR1 submotif (AID 2282946); conditions: IR1 reporter transcription, actives raise or lower the signal
Bile acid receptor (Homo sapiens), sequence (Q96RI1 whole entry, looked up, the tested form may be a part): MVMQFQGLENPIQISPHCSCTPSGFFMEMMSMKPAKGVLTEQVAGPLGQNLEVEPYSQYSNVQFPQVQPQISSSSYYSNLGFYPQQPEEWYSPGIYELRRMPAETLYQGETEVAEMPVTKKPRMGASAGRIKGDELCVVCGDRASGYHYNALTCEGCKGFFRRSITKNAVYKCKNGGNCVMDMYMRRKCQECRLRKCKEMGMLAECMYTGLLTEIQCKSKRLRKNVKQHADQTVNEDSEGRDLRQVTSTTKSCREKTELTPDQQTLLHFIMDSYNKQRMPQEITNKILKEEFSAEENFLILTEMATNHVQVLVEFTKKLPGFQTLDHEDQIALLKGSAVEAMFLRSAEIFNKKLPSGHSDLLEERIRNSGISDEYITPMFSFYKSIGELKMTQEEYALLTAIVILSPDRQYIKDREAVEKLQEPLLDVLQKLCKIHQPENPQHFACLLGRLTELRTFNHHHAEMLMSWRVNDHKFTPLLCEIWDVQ
Procedure, shortened: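 Cells (human HepG2) carry transiently transfected cis-promoter reporter transcription units. Compounds are incubated 24 h, total RNA is reverse-transcribed and amplified, and labelled fragments are resolved by capillary electrophoresis. Curves use DMSO as baseline.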

[16] = ATG_GRE_CIS: Attagene CIS-FACTORIAL HepG2 Assay for human Glucocorticoid Response Elements (GRE) (AID 2282947); conditions: HepG2 GRE cis-reporter, Attagene multiplex mRNA; actives raise or lower the signal
Procedure, shortened: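 Assay uses human hepatoma HepG2 cells transfected with cis-promoter reporter units, exposed 24 h. mRNA from reporters detected by RT-PCR plus capillary electrophoresis; DMSO serves as negative control and baseline.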

[17] = ATG_ISRE_CIS: Attagene CIS-FACTORIAL HepG2 Assay for human Interferon Regulatory Factor 1 (IRF1) binding to an Interferon-Stimulated Response Element (ISRE) (AID 2282948); conditions: HepG2 ISRE cis-reporter (Attagene), mRNA transcription readout; actives raise or lower the signal
Procedure, shortened: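 HepG2 cells transiently transfected with multiplexed cis-promoter reporter units; after 24 h compound exposure, reporter mRNA quantified by RT-PCR, FAM labelling, HpaI digestion and capillary electrophoresis. Bidirectional fit versus DMSO baseline.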

[18] = ATG_M_32_CIS: Attagene CIS-FACTORIAL HepG2 Assay for M32 Transcription Factor (Internal Marker) (AID 2282949); conditions: HepG2 Attagene cis-factorial M32 reporter, mRNA; actives raise or lower the signal;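 further: background control marker of the multiplexed CIS panel rather than a real target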
Procedure, shortened: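 Internal background marker read-out: RT-PCR/capillary electrophoresis fluorescence of reporter transcripts from transiently transfected HepG2 cells after 24 h chemical exposure. Activity fitted bidirectionally relative to DMSO negative control.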

[19] = ATG_M_06_CIS: Attagene CIS-FACTORIAL HepG2 Assay for M06 Transcription Factor (Internal Marker) (AID 2282950); conditions: HepG2 Attagene CIS-FACTORIAL M06 internal marker reporter; actives raise or lower the signal
Procedure, shortened: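 HepG2 liver cells, 24 h exposure. Reporter transcripts from transfected cis-element constructs quantified by RT-PCR/capillary electrophoresis fluorescence. Bidirectional curve fit against DMSO.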

[20] = ATG_GATA_CIS: Attagene CIS-FACTORIAL HepG2 Assay for human GATA Binding Protein (AID 2282944); conditions: HepG2 GATA cis-element reporter, Attagene multiplex mRNA; actives raise or lower the signal
Procedure, shortened: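 After transfecting HepG2 cells with multiple cis-regulated reporter units, chemicals are dosed for 24 h; isolated RNA undergoes RT-PCR and fluorescent labeling before capillary electrophoresis, with activity expressed against DMSO.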

Measured: AC50

COC(F)(C(F)(F)C(F)(F)F)C(F)(C(F)(F)F)C(F)(F)F (configuration not stated)
not listed: [20]
inactive: all other assays above

COP(=S)(OC)Oc1cc(Cl)c(I)cc1Cl
active: [2] 22.5 µM | [6] 34.7 µM | [8] 41.3 µM | [11] 39.9 µM | [13] 41.8 µM | [20] 46.2 µM | [16] 58.1 µM | [17] 48.7 µM
not listed: [10] | [18]
inactive: all other assays above

Clc1cccc(Cl)c1Cl
not listed: [9] | [10] | [15]
inactive: all other assays above

CC(C)(C#N)N=NC(C)(C)C#N
not listed: [9] | [15] | [19] | [20]
inactive: all other assays above

Cc1c([N+](=O)[O-])c(C)c([N+](=O)[O-])c(C(C)(C)C)c1[N+](=O)[O-]
active: [4] 3.83 µM | [10] 23.7 µM | [17] 22.5 µM
not listed: [15] | [19] | [20]
inactive: all other assays above

OC(Cc1ccccc1Cl)(Cn1cncn1)C1(Cl)CC1 (configuration not stated)
active: [8] 47.6 µM
not listed: [7]
inactive: all other assays above

OC[C@@H](O)[C@H]1O[C@@H]2O[C@H](C(Cl)(Cl)Cl)O[C@@H]2[C@H]1O
not listed: [7] | [15] | [19]
inactive: all other assays above

CCOP(=O)(OCC)OC(=CCl)c1ccc(Cl)cc1Cl
active: [10] 11.1 µM
not listed: [6] | [15] | [20]
inactive: all other assays above

CCCCCCCCCCCCCCC(Br)C(=O)O (configuration not stated)
inactive: [3] | [6] | [10] | [11] | [13] | [20] | [15] | [17]
active: [1] 173 µM | [2] 100 µM | [4] 26.9 µM | [5] 108 µM | [7] 183 µM | [12] 62.4 µM | [14] 137 µM | [16] 159 µM | [18] 164 µM

C[C@@H]1O[C@@H](O[C@H]2C[C@@H](O)[C@]3(CO)[C@H]4[C@H](O)C[C@]5(C)[C@@H](C6=CC(=O)OC6)CC[C@]5(O)[C@@H]4CC[C@]3(O)C2)[C@H](O)[C@H](O)[C@H]1O
active: [1] 0.215 µM | [2] 0.119 µM | [4] 0.155 µM | [8] 0.0716 µM | [11] 0.221 µM | [13] 0.233 µM | [20] 0.0716 µM | [16] 0.287 µM | [17] 0.279 µM
not listed: [6]
inactive: all other assays above

Cc1cc(C(F)(C(F)(F)F)C(F)(F)F)ccc1NC(=O)c1cccc(I)c1C(=O)NC(C)(C)CS(C)(=O)=O
not listed: [6]
inactive: all other assays above

Cc1ccc2nc3sc(=O)sc3nc2c1
active: [2] 9.68 µM | [3] 25 µM | [4] 6.63 µM | [11] 45.9 µM | [12] 11.9 µM | [13] 6.07 µM | [20] 29.9 µM | [15] 25 µM | [16] 41.1 µM
not listed: [8]
inactive: all other assays above

CC(C)C(C)(N)C#N (configuration not stated)
active: [4] 46.9 µM
not listed: [8] | [10]
inactive: all other assays above

C1CN2CCN1CC2
not listed: [7] | [15] | [16]
inactive: all other assays above

Cc1ccccc1OP(=O)(Oc1ccccc1C)Oc1ccccc1C
active: [1] 17.5 µM | [5] 69.7 µM | [10] 3.04 µM | [17] 7 µM
not listed: [6] | [19]
inactive: all other assays above
